# Screens (PubChem)
# p97 ATPase inh: human p97 ATPase inhibition; P55072; inhibition, % at 8 µM; AID 1481; recombinant p97 ATPase, Kinase-Glo ATP luminescence, 3 h; 220,000 tested, 0.42% active; in the data active = inhibition above about 15%;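 also: 0% = DMSO vehicle and 100% = wells lacking enzyme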
# Target sequence (P55072 whole entry, looked up): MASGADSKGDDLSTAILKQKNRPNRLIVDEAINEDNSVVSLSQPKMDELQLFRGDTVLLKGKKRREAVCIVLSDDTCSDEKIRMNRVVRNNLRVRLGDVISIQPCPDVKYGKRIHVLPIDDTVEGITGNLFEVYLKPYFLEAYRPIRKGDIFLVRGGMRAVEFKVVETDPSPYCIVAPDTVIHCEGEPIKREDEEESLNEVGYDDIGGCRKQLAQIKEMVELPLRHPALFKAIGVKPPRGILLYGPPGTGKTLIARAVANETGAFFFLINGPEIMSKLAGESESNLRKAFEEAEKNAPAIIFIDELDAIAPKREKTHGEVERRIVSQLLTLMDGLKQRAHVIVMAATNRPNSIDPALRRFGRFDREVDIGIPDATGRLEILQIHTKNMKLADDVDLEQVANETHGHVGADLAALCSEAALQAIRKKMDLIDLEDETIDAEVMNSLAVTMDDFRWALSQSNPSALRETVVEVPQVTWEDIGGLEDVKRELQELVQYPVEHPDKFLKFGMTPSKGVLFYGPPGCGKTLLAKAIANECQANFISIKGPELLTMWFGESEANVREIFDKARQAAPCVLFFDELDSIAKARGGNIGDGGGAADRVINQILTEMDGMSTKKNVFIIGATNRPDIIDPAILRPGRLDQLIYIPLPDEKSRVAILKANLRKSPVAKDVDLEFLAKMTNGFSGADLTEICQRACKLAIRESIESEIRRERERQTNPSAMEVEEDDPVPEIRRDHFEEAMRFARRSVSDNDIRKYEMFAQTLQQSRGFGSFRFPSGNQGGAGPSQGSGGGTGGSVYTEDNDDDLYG
# HSV replic up: increases HSV replication in cells | HSV replication augmentation in cells, fold increase | maximum fold increase | 220,000 tested, 0.005% active; in the data active = maximum fold increase above about 1.5; inconclusive = no clear call, values can overlap the other calls; tested in PC3 cells
# Wee1 stabilizer: blocks degradation of human Wee1 kinase; P30291; HeLa Luc-Wee1K328M stability, luciferase luminescence; 100% = proteasome inhibitor MG132 effect; reporter increase, % at 5 µM; 220,000 tested, 1.2% active; AID 1321;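 active = activation above the mean of all tested compounds plus 3 SD, set per screening run, cut at about 8.8% in these data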;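 also: cells exposed to compound for 20 h before luminescence read; 0% = DMSO alone and 100% = MG132 at 30 µM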
# Redox H2O2 prof: compounds producing H2O2 with reducing agent – biochemical, NIH compound library profiling, artefact control for MLSCN library redox annotation, primary screen | DTT-dependent redox cycling H2O2, phenol red/HRP absorbance; 100% = 100 µM peroxide control, 0% = buffer | activation, % at 10 µM | 200,000 tested, 0.03% active | AID 878;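 active = activation of at least 50% relative to the plate's high and low controls in the primary single-dose screen; inactive = activation below 50%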;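 also: compound incubated with DTT at 0.8 mM final as the reducing agent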
# Hsp70 activator: Hsp70 transcriptional activation, primary screen; HeLa Hsp70 promoter luciferase reporter, luminescence; scaled: vehicle 0, proteasome-inhibitor control 100%; activation, % at 10 µM; 200,000 tested, 0.04% active; AID 1203;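 active = activation above the mean across all tested compounds plus 3 SD, cutoff set per campaign, cut at about 5.5% in these data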;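 also: 100% = MG132 at 30 µM as the positive control and 0% = DMSO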
# Wee1 stab conf: human Wee1 degradation inhibition, confirmation; activation, % at 5 µM; shares compounds with Wee1 stabilizer; 1,100 tested, 4% active; HeLa Luc-Wee1K328M degradation, luminescence; vehicle 0%, proteasome-blocked wells 100%; AID 1410; in the data active = activation above about 8.9%
# p97 inh conf: confirmation of human p97 ATPase inhibitors; 760 tested, 44% active; AID 1517; recombinant p97 ATPase, Kinase-Glo ATP luminescence; shares compounds with p97 ATPase inh; inhibition, % at 8 µM;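 active = percent inhibition of p97 ATPase above a set limit, the primary screen's mean plus 3 SD, cut at about 15% in these data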;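 also: 0% = DMSO wells and 100% = wells lacking p97 protein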
# * = called active by the depositor; i = inactive; ? = inconclusive; nt = no result shown. Rows were chosen to be rich in hits. Some 1.6% of all compounds tested hit in one or more screens of this group.
SMILES,p97 ATPase inh,HSV replic up,Wee1 stabilizer,Redox H2O2 prof,Hsp70 activator,Wee1 stab conf,p97 inh conf
O=C(c1ccc(Br)cc1)c1cc([N+](=O)[O-])ccc1N1CCOCC1,-0.5,i,0.5,-0.2,-0.2,nt,nt
O=C(O)/C(=C/c1ccco1)c1ccccc1,0.1,i,-0.5,-0.9,0.2,nt,nt
Oc1ccc(-c2csc(-c3c[nH]c4ccccc34)n2)c(O)c1,19.3*,i,0.9,0.4,0.1,nt,22.5*
O=C(c1ccccc1Cl)N1CCSCC1,8.7,i,20.1*,nt,nt,-2.1,nt
CC1(C)CN(c2ccc(C(=O)c3ccccc3)cc2)C1=O,4.3,i,-2.5,-2.2,-0.3,nt,nt
COc1cc(NCCCC(C)N)c2ncccc2c1 (configuration not stated),15.2*,i,29.4*,-2.0,-0.1,-0.1,8.3
Cc1nc(-c2ccccc2)sc1-c1nc(-c2ccncc2)ncc1S(=O)(=O)c1ccccc1,-4.7,nt,2.4,-1.3,0.2,nt,nt
COc1ccc(/C=C/C(=O)Oc2ccc(/C=N\NC(=O)c3ccc(F)cc3)cc2)cc1,-2.9,i,1.5,0.4,-0.4,nt,nt
CC(=O)Nc1cccc(/C(C)=N/NC(=O)c2cccc(S(=O)(=O)N3CCOCC3)c2)c1,-4.3,i,13.6*,-3.8,-0.1,-1.3,nt
N#C/C(C(=O)NCc1ccco1)=C1/SC(Cc2ccc(Cl)cc2)C(=O)N1c1ccccc1 (configuration not stated),2.4,i,0.0,1.1,0.0,nt,nt
O=C(c1ccc(NC(=O)C2(c3ccccc3)CCCC2)cc1)N1CCOCC1,-3.9,i,27.0*,nt,nt,-2.0,nt
Fc1ccc(N2CCN(C3=Nc4cccc5cccc3c45)CC2)cc1,3.4,i,-0.2,0.2,0.1,nt,nt
CC(=O)c1sc(C(C)(C)C)cc1NC(=O)/C=C/C(=O)O,15.2*,i,-2.4,nt,nt,nt,8.9
Cc1ccc(-c2nn(C)c(=O)c3ccccc23)cc1CNS(C)(=O)=O,6.8,i,0.5,2.5,-0.3,nt,nt
COC(=O)c1ccccc1N=Nc1c(N)n[nH]c1N,5.0,i,-1.6,nt,nt,nt,nt
Cc1ccc(/C=C/C(=O)c2ccc(O)cc2)cc1,-6.1,i,16.7*,nt,nt,-0.4,nt
CN(C)/N=C/c1c(O)ccc2ccccc12,0.0,i,-0.3,-0.6,0.3,nt,nt
N#Cc1c(N(CCO)CCO)nc(N)c2c(N)nc3c(c12)CC(=O)N3CC1CCCO1 (configuration not stated),26.1*,i,7.2,nt,nt,nt,4.1
CC(C)c1ccc(NC(=O)C(c2ccccc2)N2CC(=O)Nc3ccccc32)cc1 (configuration not stated),15.5*,nt,0.8,2.4,0.3,nt,5.9
COc1ccc(C2CC(C(F)(F)F)n3ncc(C(=O)Nc4cccc(O)c4)c3N2)cc1OC (configuration not stated),9.7,i,13.2*,0.6,-0.4,-3.1,nt
COc1cc2c(cc1NC(=O)c1ccc(C(C)(C)C)cc1)CCCC2,2.6,nt,-0.4,2.0,-0.1,nt,nt
O=C(NCc1ccco1)c1sc(=S)n2c1[nH]c(=O)c1ccccc12,15.3*,i,1.4,0.1,-0.1,nt,24.9*
CN(C)/C=N/c1ncc(C(=O)c2ccc(-c3ccccc3)cc2)s1,-2.0,i,-3.1,-1.1,-0.4,nt,nt
Cc1[nH][nH]c(=O)c1C(c1ccc(-c2ccc(C(=O)O)cc2)o1)c1c(C)[nH][nH]c1=O,24.6*,i,3.2,-1.2,-0.2,nt,10.2
COc1ccc2cc(C#N)c(SCC(=O)N3CC(=O)Nc4ccccc43)nc2c1,15.3*,i,-1.6,nt,nt,nt,8.1
SMILES,p97 ATPase inh,HSV replic up,Wee1 stabilizer,Redox H2O2 prof,Hsp70 activator,Wee1 stab conf,p97 inh conf
Cc1ccc(O)c(C(CC(=O)NC(C)C)c2ccccc2)c1 (configuration not stated),5.2,i,-0.6,-0.5,-0.1,nt,nt
COc1cccc(/C=N/NC(=O)CN(C2=NS(=O)(=O)c3ccccc32)c2ccccc2)c1,-1.6,i,12.4*,-0.4,-0.4,-0.2,nt
CCOc1ccc(NC(=S)NC23CN4CN(CN(C4)C2)C3)cc1,4.8,i,-1.2,0.1,-0.3,nt,nt
COc1ccc(CNc2ncnc3c2[nH]c2cc(OC)c(OC)cc23)cc1,9.6,i,-1.8,nt,nt,nt,nt
Cc1ccccc1-n1cnnc1SCC(=O)Nc1cccnc1Cl,-1.4,i,15.1*,-0.8,-0.1,-0.4,nt
CCCC(=O)NCCc1cc2ccc(OC)cc2[nH]c1=O,-1.8,i,1.9,-0.3,-0.5,nt,nt
COc1ccccc1-n1cnnc1SCC(=O)Nc1cccnc1Cl,1.1,i,-0.4,0.3,-0.3,nt,nt
CCn1c2ccccc2c2cc(NC(=O)CSc3nccc(=O)[nH]3)ccc21,20.0*,i,4.1,-0.2,0.1,nt,29.1*
COc1cccc(NC(=O)Nc2ccc3c(c2)nnn3C)c1,0.8,i,15.8*,0.5,-0.2,-0.5,nt
CC(=O)Nc1ccc(S(=O)(=O)NCCNC(=O)c2ccccc2F)cc1,-4.2,i,-0.3,1.5,-0.6,nt,nt
COc1ccc(CN(Cc2cccn2C)S(=O)(=O)c2ccc(F)cc2)cc1,-0.6,i,10.9*,nt,nt,-1.0,nt
CCOc1ccc(C(CC(=O)O)NC(=O)c2ccco2)cc1OC (configuration not stated),-0.5,i,-2.2,2.1,-0.3,nt,nt
CC(C)(C)C1CCC(OCC(O)CN2CCN(Cc3ccccc3)CC2)CC1 (configuration not stated),-2.4,i,2.0,0.2,-0.6,nt,nt
CCCn1c(=O)n(C)c(=O)c2c(SCC(=O)NC34CC5CC(CC(C5)C3)C4)nc(CC(C)C)nc21,-0.7,i,-0.6,1.7,-0.1,nt,nt
CCOCCCNC(=O)/C(C#N)=C/c1cc(OC)c(O)c([N+](=O)[O-])c1,0.0,i,-0.1,0.0,0.0,nt,nt
O=C(CSc1nnc(-c2ccc(S(=O)(=O)N3CCCC3)cc2)o1)N1CCCC1,-1.5,nt,-1.2,-0.3,-0.4,nt,nt
N#Cc1c(NC(=O)c2ccccc2Cl)n(Cc2ccccc2)c2nc3ccccc3nc12,37.9*,?,3.2,4.3,-0.4,nt,46.7*
COC(=O)c1sc(-c2ccc(Cl)cc2)cc1NC(=O)/C=C/C(=O)O,17.6*,i,-1.0,nt,nt,nt,17.8*
CC1CCCN(c2nc(NCc3ccco3)nc(N)c2[N+](=O)[O-])C1 (configuration not stated),-2.0,i,-1.2,-0.2,-0.3,nt,nt
CCCCN1C(=O)Cc2c1nc(N)c1c(N)nc(N(CCC)CCC)c(C#N)c21,-1.1,nt,2.5,-0.5,-0.3,nt,nt
COC(=O)c1ccccc1N=Nc1c(N)[nH][nH]c1=O,-2.2,i,17.9*,nt,nt,1.0,nt
CC(C)OC(=O)CSc1nnc(-c2ccccn2)n1C,-5.1,i,3.6,0.1,1.5,nt,nt
O=C(O)CNC(=O)CC1S/C(=N/N=C2/NC(=O)CS2)NC1=O (configuration not stated),-3.5,i,12.6*,-1.4,-0.3,-0.9,nt
C[N+]1(C)CCC(=C2c3ccccc3CC(=O)c3sccc32)CC1,19.2*,i,-2.5,-0.3,0.7,nt,13.9
COc1ccc(-c2nc(-c3ccc(O)cc3O)cs2)cc1OC,17.4*,i,13.4*,0.2,-0.1,1.3,19.0*
